{"source": "PubChem BioAssay (NCATS)", "note": "Results filed as inconclusive are left out. Unmarked numbers belong to inactive results. Active and inactive are the calls of the source. Calls follow the shape of the dose curve; as a rule, active = well fitted inhibition curve with a large enough effect; inconclusive = small, poorly fitted or top-dose-only effect; inactive = flat fitted curve, though single readings scatter. Potency is read from the fitted curve at half-maximal effect."}
{"experiment": "BET inhibitor-based combinations targeting novel dependencies in MECOM-rearranged (r) AML: AML-194 cell line (AID 2202237; also: nearly all actives have a fitted effect of over 40% in size;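 as to viability (% of control): plate controls were vehicle wells for no effect and wells without cells for full effect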)", "conditions": "AML-194 (MECOM-r AML) viability, CellTiter-Glo, 48 h; series mostly up to 46 µM; viability (% of control): at the top concentration", "from_the_text": "Ecotropic viral insertion site 1 (EVI1) is located on chromosome 3q26.2 as part of the MECOM (MDS and EVI1 complex) locus. Under normal hematopoiesis, EVI1 is a regulator of hematopoietic stem cell maintenance and self-renewal and EVI1 levels decrease as the cells differentiate. In approximately 5-10% of de novo acute myeloid leukemia (AML) EVI1 is aberrantly expressed, including Chromosomal inv(3)(q21;q26.2) or t(3;3)(q21;q26.2) alterations (MECOM-r) that account for about 50% of AML with EVI1 overexpression 31. AMLs with high levels of EVI1 have a poor prognosis and an overall survival time averaging between 10-14 months. EVI1 overexpression confers resistance in leukemia cells, highlighting the need to develop new targeted therapies for EVI1 overexpressing AMLs.\nHere, we performed an unbiased chemical drug screening by evaluating the single agent activity of a collection of 2,480 oncology-focused, approved and investigational drugs (NCATS Mechanism Interrogation Plates, MIPE v5.0) against a panel of seven AML cell lines. These included four MECOM-r cell-lines (AML-191, AML-194, UCSD-AML1 and HNT-34) and three non-MECOM-r AMLs (MV4-11, OCI-AML3 and SET-2). Exploiting the mechanistic redundancy built in the library, we identified target-level sensitivities in MECOM-r AML cells and relative activity as compared to other AML subtypes.\nA collection of 2480 mechanistically annotated dugs (MIPE v5.0) was used to screen four 3q26.2 rearranged AML cell lines and three non-3q26.2 rearranged AML cell lines. This library purposely exploits redundancy by including multiple inhibitors of key onco-targets, while simultaneously encompassing mechanistic diversity, targeting more than 800 distinct mechanisms of action. Briefly, cells were seeded in 5 uL of growth media using a Multidrop Combi dispenser into 1536 well white polystyrene tissue culture treated plates (Corning) at a density of 500cells/well. For each cell-line, for each of the 2480 drugs in MIPE v5.0 library, an 11-point dose curve was generated via a 1536 pin-tool. Plates were incubated for 48 hr at standard incubator conditions, covered by a stainless steel gasketed lid to prevent evaporation. Cell viability was determined by luminescence based, Cell Titer Glo assay (Promega). In detail, 3 uL of Cell Titer Glo were added to each well and plates were incubated at room temperature for 15 min with a stainless-steel lid in place. Luminescence readings were taken using a Viewlux (PerkinElmer) with a 2 s exposure time per plate. Compound dose-response curves were normalized to DMSO and empty well controls on each plate. Quantitative drug activity data from dose-response curves was determined utilizing area Under the Curve (AUC) and Z-transformed AUC (Z-AUC, a mean-centering transformation applied to each individual cell-line screened).", "units": {"viability (% of control)": "%"}}
{"smiles": "CC(C)NCC(O)c1ccc(NS(C)(=O)=O)cc1", "note": "(stereo not given)", "viability (% of control)": 119}
{"smiles": "CN1C(C(=O)Nc2ccccn2)=C(O)c2sc(Cl)cc2S1(=O)=O", "viability (% of control)": 98.9}
{"smiles": "CN(C)CCN1C(=O)c2cccc3cc(N)cc(c23)C1=O", "Potency": "16.6 µM (active)"}
{"smiles": "O=C(Nc1cccnn1)N1CCC(=Cc2cccc(Oc3ccc(C(F)(F)F)cn3)c2)CC1", "Potency": "18.6 µM (active)"}
{"smiles": "CC[C@H](C)n1cc(C)c2c(C(=O)NCc3c(C)cc(C)[nH]c3=O)cc(-c3ccc(N4CCNCC4)nc3)cc21", "viability (% of control)": 73.3}
{"smiles": "CN1CC(=O)NC1=NC(=O)Nc1cccc(Cl)c1", "viability (% of control)": 107}
{"smiles": "CCC[C@H](N[C@H]1CCc2cc(F)cc(F)c2C1)C(=O)Nc1cn(C(C)(C)CNCC(C)(C)C)cn1", "viability (% of control)": 105}
{"smiles": "Cc1cc(C)c(/C=C2\\C(=O)Nc3ccccc32)[nH]1", "viability (% of control)": 96.9}
{"smiles": "CCCCNc1cc(C(=O)O)cc(S(N)(=O)=O)c1Oc1ccccc1", "viability (% of control)": 119}
{"smiles": "COc1cc(OC2CCN(C)CC2)ccc1Nc1ncc2c(n1)n(C1CCCC1)c(=O)n2C", "Potency": "16.6 µM (active)"}
{"smiles": "CCC[C@H](N[C@@H](C)C(=O)N1[C@@H]2CCCC[C@H]2C[C@H]1C(=O)O)C(=O)OCC", "viability (% of control)": 114}
{"smiles": "Nc1nc(NCCNc2ncc(-n3ccnc3)c(-c3ccc(Cl)cc3Cl)n2)ccc1[N+](=O)[O-]", "viability (% of control)": 133}
{"smiles": "O=C(Nc1ccc(S(=O)(=O)N2CCOCC2)cc1)c1cc(Cl)ccc1NS(=O)(=O)c1ccc(Cl)s1", "viability (% of control)": 108}
{"smiles": "CCc1cccc(CC)c1NC(=O)N1Cc2[nH]nc(NC(=O)c3ccc(N4CCN(C)CC4)cc3)c2C1", "Potency": "9.34 µM (active)"}
{"smiles": "Cc1cc2c(C(C)C)c(O)c(O)c(C=O)c2c(O)c1-c1c(C)cc2c(C(C)C)c(O)c(O)c(C=O)c2c1O", "Potency": "13.2 µM (active)"}
{"smiles": "Cc1nc(Nc2n[nH]c3c2CN(C(=O)N[C@H](CN(C)C)c2ccccc2)C3(C)C)c2sccc2n1", "Potency": "1.66 µM (active)"}
{"smiles": "C[C@@H]1O[C@@H](O[C@@H]2\\C=C/C=C\\C=C/C=C\\C[C@H](C)OC(=O)/C=C\\[C@H]3O[C@@H]3C[C@H](O)C[C@]3(O)C[C@@H](O)[C@@H](C(=O)O)[C@H](C2)O3)[C@H](O)[C@H](N)[C@@H]1O", "viability (% of control)": 101}
{"smiles": "CS(=O)(=O)c1ccc(C2=C(c3ccccc3)C(=O)OC2)cc1", "viability (% of control)": 102}
{"smiles": "OC[C@H]1OC(O)C[C@@H](O)[C@H]1O", "note": "(stereo not given in full)", "viability (% of control)": 101}
{"smiles": "COC(=O)N(C)c1c(N)nc(-c2nn(Cc3ccccc3F)c3ncccc23)nc1N", "viability (% of control)": 107}
{"smiles": "Cc1cc(OCc2nnc(SC3CCCC3)n2-c2cccnc2)ccc1-c1ccc(S(C)(=O)=O)cc1", "Potency": "7.42 µM (active)"}
{"smiles": "CC(C)C[C@H](CC(=O)O)C(=O)N[C@@H](Cc1c[nH]c2ccccc12)C(=O)N[C@@H](C)c1ccccc1", "Potency": "18.6 µM (active)"}
{"smiles": "NC(=O)c1ccc(-c2nc(-c3ccc4c(c3)OCO4)c(-c3ccccn3)[nH]2)cc1", "viability (% of control)": 108}
{"smiles": "COc1ncc(-c2ccc3c(Nc4cc(Oc5cc(F)cc(F)c5)cc(C(=O)O)c4)c(S(=O)(=O)NC4CC4)cnc3c2)c(OC)n1", "viability (% of control)": 99.6}
{"smiles": "Cc1ccc(O)c(C(CCN(C(C)C)C(C)C)c2ccccc2)c1", "note": "(stereo not given)", "viability (% of control)": 116}
{"smiles": "Cc1ccc(-c2ccc3ncc4c(c3n2)n(C2CCN(C(=O)[C@H](C)O)CC2)c(=O)n4C)cn1", "Potency": "0.417 µM (active)"}
{"smiles": "Cc1[nH]c(/C=C2\\C(=O)Nc3ccc(S(=O)(=O)N(C)c4cccc(Cl)c4)cc32)c(C)c1C(=O)N1CCN(C)CC1", "Potency": "7.42 µM (active)"}
{"smiles": "COc1ccc(C2(C#N)CCC(C(=O)O)CC2)cc1OC1CCCC1", "note": "(stereo not given)", "viability (% of control)": 118}
{"smiles": "CCOC(=O)[C@H]1O[C@@H]1C(=O)N[C@@H](CC(C)C)C(=O)NCCC(C)C", "viability (% of control)": 112}
{"smiles": "CC(=O)NC(CS)C(=O)O", "note": "(stereo not given)", "viability (% of control)": 101}
{"smiles": "COC(=O)[C@@H]1[C@H]2C[C@H]3c4[nH]c5ccccc5c4CCN3C[C@@H]2CC[C@@H]1O", "viability (% of control)": 99.7}
{"smiles": "COc1cc([C@@H]2c3cc4c(cc3[C@H](O)[C@H]3COC(=O)[C@@H]23)OCO4)cc(OC)c1OC", "Potency": "0.525 µM (active)"}
{"smiles": "CN(Cc1cc(Br)cc(Br)c1N)C1CCCCC1", "viability (% of control)": 106}
{"smiles": "CC(C)CC(=O)Nc1n[nH]c2c1CN(C(=O)C1CCN(C)CC1)C2(C)C", "Potency": "5.9 µM (active)"}
{"smiles": "COCCN1CCN(Cc2ccc(-c3n[nH]c4c3C(=O)c3c(NC(=O)NN5CCOCC5)cccc3-4)cc2)CC1", "Potency": "0.332 µM (active)"}
{"smiles": "N#C[C@@H]1C[C@@H]2C[C@@H]2N1C(=O)[C@@H](N)C12CC3CC(CC(O)(C3)C1)C2", "Potency": "14.8 µM (active)"}
{"smiles": "O=C(C1CCCCC1)N1CC(=O)N2CCc3ccccc3C2C1", "note": "(stereo not given)", "viability (% of control)": 107}
{"smiles": "CC(=O)Nc1nc(C)c(-c2ccc(Cl)c(S(=O)(=O)NCCO)c2)s1", "Potency": "4.17 µM (active)"}
{"smiles": "CN1CCN(C2=Nc3cc(Cl)ccc3Nc3ccccc32)CC1", "viability (% of control)": 69.9}
{"smiles": "CN1CC[C@@H](c2c(O)cc(O)c3c(=O)cc(-c4ccccc4Cl)oc23)[C@@H](O)C1", "Potency": "0.417 µM (active)"}
